Results taken from PubChem BioAssay (Tox21).
Inconclusive results are not listed. Calls of active or inactive are those of the source. Unless noted, calls come from the whole dose curve; as a rule, active = well fitted curve in the direction sought with a large enough effect in the repeat runs; inconclusive = weak or mixed curves; inactive = no such curve, though single readings can be large; an effect the other way counts as inactive or inconclusive.

Columns and labels:
[1] = qHTS assay for small molecule agonists of the p53 signaling pathway (AID 651631; calls by dose curve; note: nearly all actives have a fitted effect of over 15% in size)
How it was run: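 Beta-lactamase reporter activity under p53 response elements was quantified in HCT-116 cells by FRET fluorescence, following 16 h incubation with test compounds at 37 °C and 2 h substrate development at room temperature.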

[2] = qHTS assay for small molecules that induce genotoxicity in human embryonic kidney cells expressing luciferase-tagged ATAD5 (AID 651632); note: nearly all actives have a fitted effect of over 15% in size
How it was run: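 Luminescence read-out: after 16 hr compound exposure at 37C, ATAD5-luciferase HEK293T cells received Amplite, 30 min RT, then CCD imaging. A rise in signal marks genotoxic stress.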

[3] = qHTS assay for small molecule agonists of the p53 signaling pathway - cell viability (AID 651633; calls by dose curve;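 note: p53RE-bla HCT reporter cells with a stable beta-lactamase p53 reporter; series mostly up to about 83 µM; nearly all actives have a fitted effect of over 30% in size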)
How it was run: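 p53RE-bla cells, seeded at 4,000 per well and rested 5 h at 37 C/5% CO2, received compounds in DMSO for 16 h at 37 C. CellTiter-Glo was then added, and luminescence was read after 30 min at room temperature to gauge cytotoxicity.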

[4] = qHTS assay for small molecules that induce genotoxicity in human embryonic kidney cells expressing luciferase-tagged ATAD5 - cell viability (AID 651634; calls by dose curve; note: nearly all actives have a fitted effect of over 25% in size)
How it was run: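 HEK293T ATAD5-luc cells, 2,000/well; compound 15.5 hr, 37C/5% CO2; CellTiter-Fluor 30 min, 37C; fluorescence read.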

[5] = qHTS assay for small molecule disruptors of the mitochondrial membrane potential - cell viability (AID 720634; calls by dose curve;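 note: human HepG2 liver cancer cells; series mostly up to about 83 µM; nearly all actives have a fitted effect of over 20% in size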)
How it was run: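 Luminescence from CellTiter-Glo (ATP content) gave viability in HepG2 cells, read in the same wells as the MMP dye assay after 1 hr compound exposure at 37 C.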

[6] = qHTS assay to test for compound auto fluorescence at 590 nm (red) in HepG2 cells (AID 720674)
How it was run: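 Intrinsic compound fluorescence in the red window (Ex/Em 540/590 nm) is measured in attached HepG2 cells exposed for 1 hr, DMSO vehicle as baseline, benchmarked to Rose Bengal sodium.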

[7] = qHTS assay to test for compound auto fluorescence at 535 nm (green) in HepG2 cells (AID 720675)
[8] = qHTS assay to test for compound auto fluorescence at 460 nm (blue) in HEK293 cells (AID 720678)
How it was run: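 HEK293, 2,000 cells/well, 10% dialyzed FBS; attach 4-5 hr 37C; pin compound or DMSO; o/n 37C/5% CO2; fluorescence 405/460 nm; triamterene-equivalent units.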

[9] = qHTS assay to test for compound auto fluorescence at 590 nm (red) in HEK293 cells (AID 720679)
How it was run: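 Intensity at 540nm excitation and 590nm emission is reported as Rose Bengal sodium-equivalent autofluorescence. Measurements followed overnight exposure (37C, 5% CO2) of HEK293 cells, 2,000 per well, to 23 nL compound.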

[10] = qHTS assay to test for compound auto fluorescence at 535 nm (green) in HEK293 cells (AID 720680)
[11] = qHTS assay to test for compound auto fluorescence at 460 nm (blue) in HEK293 cell free culture (AID 720681)
How it was run: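 Test compounds were pinned into cell-free culture medium (DMEM with 10% FBS) and fluorescence was read directly at Ex/Em 405/460 nm. Signals were expressed as fluorescence equivalents of triamterene, with DMSO vehicle as control.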

[12] = qHTS assay to test for compound auto fluorescence at 535 nm (green) in HEK293 cell free culture (AID 720682)
How it was run: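 Each library compound, or DMSO control, is added by pintool to medium alone, comprising DMEM and 10% FBS. Emission at 535 nm following 485 nm excitation is quantified against fluorescein.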

[13] = qHTS assay to test for compound auto fluorescence at 590 nm (red) in HEK293 cell free culture (AID 720683)
How it was run: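 Tox21 10K library compounds were pinned into cell-free DMEM with 10% FBS and fluorescence was read at excitation 540 nm. Activity is expressed as Rose Bengal sodium equivalency.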

[14] = qHTS assay to test for compound auto fluorescence at 590 nm (red) in HepG2 cell free culture (AID 720684)
How it was run: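 Readout: intrinsic compound fluorescence at 590 nm emission after 540 nm excitation, scaled to Rose Bengal sodium. Matrix was cell-free MEM with 10% FBS; DMSO vehicle wells served as control.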

[15] = qHTS assay to test for compound auto fluorescence at 460 nm (blue) in HepG2 cell free culture (AID 720685)
How it was run: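 Cell-free plates of MEM plus 10% FBS received 23 nL compound or DMSO vehicle; blue-channel (405/460 nm) intensity scored against triamterene as reference fluorophore.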

[16] = qHTS assay to test for compound auto fluorescence at 535 nm (green) in HepG2 cell free culture (AID 720686)
[17] = qHTS assay to test for compound auto fluorescence at 460 nm (blue) in HepG2 cells (AID 720687)
How it was run: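 Cells (2,000/well in MEM with 10% FBS) attached overnight at 37 C, then were exposed to compound or DMSO for 1 hr at 37 C, 5% CO2. Fluorescence read at Ex/Em 405/460 nm, expressed as triamterene-equivalent signal.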

[18] = biological target: Glucocorticoid receptor (Homo sapiens) (UniProt P04150); experiment: qHTS assay to identify small molecule agonists of the glucocorticoid receptor (GR) signaling pathway (AID 720691; active = well fitted activation curve with a large enough effect in the signal ratio in the repeat runs, not every such curve was filed as active; the % refers to the signal ratio)
Glucocorticoid receptor (Homo sapiens), sequence (P04150 whole entry, looked up): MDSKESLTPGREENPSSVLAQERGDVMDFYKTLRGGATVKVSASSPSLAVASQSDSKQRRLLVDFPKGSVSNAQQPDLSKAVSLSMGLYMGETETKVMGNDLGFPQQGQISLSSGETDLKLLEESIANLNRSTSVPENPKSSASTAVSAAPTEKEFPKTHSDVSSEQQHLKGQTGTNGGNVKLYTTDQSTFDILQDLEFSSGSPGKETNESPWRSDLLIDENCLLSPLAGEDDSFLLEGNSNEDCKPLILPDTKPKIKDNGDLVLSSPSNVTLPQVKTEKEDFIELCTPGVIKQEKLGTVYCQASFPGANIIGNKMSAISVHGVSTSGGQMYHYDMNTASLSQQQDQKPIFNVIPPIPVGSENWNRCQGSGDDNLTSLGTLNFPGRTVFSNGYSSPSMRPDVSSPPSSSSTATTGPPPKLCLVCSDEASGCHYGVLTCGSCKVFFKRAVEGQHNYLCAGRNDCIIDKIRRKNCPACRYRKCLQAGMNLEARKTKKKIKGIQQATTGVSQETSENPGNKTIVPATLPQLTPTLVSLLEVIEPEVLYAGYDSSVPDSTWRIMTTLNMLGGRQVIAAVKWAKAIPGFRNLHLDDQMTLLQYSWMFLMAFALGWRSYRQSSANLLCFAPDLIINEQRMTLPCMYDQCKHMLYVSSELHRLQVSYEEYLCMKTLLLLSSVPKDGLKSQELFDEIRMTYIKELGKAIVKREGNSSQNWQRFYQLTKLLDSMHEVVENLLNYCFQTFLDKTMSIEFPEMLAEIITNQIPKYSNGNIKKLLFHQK
How it was run: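 HeLa GR-bla reporter line; cells pre-incubated 4 h, compound in DMSO 18 h at 37 C; LiveBLAzer B/G FRET substrate 2 h RT; fluorescence intensity read-out.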

[19] = biological target: Glucocorticoid receptor (Homo sapiens) (UniProt P04150); experiment: qHTS assay to identify small molecule antagonists of the glucocorticoid receptor (GR) signaling pathway (AID 720692; active = well fitted inhibition curve with a large enough effect in the signal ratio in the repeat runs, not every such curve was filed as active; the % refers to the signal ratio)
How it was run: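 Read-out: beta-lactamase FRET substrate fluorescence, 2 h at room temperature, in HeLa cells stably carrying a GRE-driven bla reporter. Compounds were co-incubated with 5 nM dexamethasone agonist (final) for 18 h at 37 C.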

[20] = qHTS assay for small molecule disruptors of the mitochondrial membrane potential (AID 720635)
How it was run: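 HepG2 cells (2,000/well) attached overnight at 37C, then took compound for 1 hr at 37C, 5% CO2. Mito-MPS dye was added for 30 min; fluorescence was read at 490/535 nm (monomers) and 540/590 nm (aggregates).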

Measured: Potency

Cc1ccc(Cl)cc1N
inactive: [1] | [2] | [3] | [4] | [5] | [6] | [7] | [8] | [9] | [10] | [11] | [12] | [13] | [14] | [15] | [16] | [17] | [18] | [19]

CCOCCC(=O)OCC
inactive: [1] | [2] | [3] | [4] | [5] | [6] | [7] | [8] | [9] | [10] | [11] | [12] | [13] | [14] | [15] | [16] | [17]

O=c1[nH][nH]c(=O)c2cc([N+](=O)[O-])ccc12
inactive: [1] | [2] | [3] | [4] | [5] | [6] | [7] | [8] | [9] | [10] | [12] | [13] | [14] | [15] | [16] | [17] | [18] | [19]

CCCCCCC(CO)CCCC (centres undefined)
inactive: [1] | [2] | [3] | [4] | [5] | [6] | [7] | [8] | [9] | [10] | [11] | [12] | [13] | [14] | [15] | [16] | [17] | [18]

CC(=O)OCCC1CCCCC1
inactive: [1] | [2] | [3] | [4] | [5] | [20] | [6] | [8] | [9] | [10] | [11] | [12] | [13] | [14] | [15] | [16] | [17] | [18] | [19]

O=CNNC=O
inactive: [1] | [2] | [3] | [4] | [5] | [6] | [7] | [8] | [9] | [10] | [11] | [12] | [13] | [14] | [15] | [16] | [17] | [18] | [19]

CN=C(N)NC(=O)Nc1c(C)cccc1C
inactive: [1] | [2] | [3] | [4] | [5] | [20] | [6] | [7] | [8] | [9] | [10] | [12] | [13] | [14] | [15] | [16] | [17] | [18] | [19]
